In the library only some 1.2% were active in any assay of this set; here they are far more common.
MmCpn inh – inhibitors of Methanococcus maripaludis chaperonin TRiC (MmCpn). purified Mm-Cpn ATPase, ADP Transcreener TR-FRET. Potency, µM (doses to about 76.9 µM), for the others: at the top dose activity, negative = inhibition, usual class: inhibitors. 330,000 compounds, 0.031% hits. AID 504842; active = well fitted inhibition curve with a large enough effect; inconclusive = small, poorly fitted or top-dose-only effect; note: potency is the fitted concentration of half-maximal effect; % is set by controls: 0 for no effect and ±100 for the full control effect; nearly all actives have a fitted effect of over 80% in size
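ATPase read-out: TR-FRET ADP immunoassay (anti-ADP Eu cryptate vs ADP-d2), ex 320 nm, em 590/665 nm; signal drops as ADP forms. Enzyme 25 nM, ATP 10 uM, 30 min at 37°C after 10 min compound preincubation.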
TSHR antagonist – blocks TSH signaling through the human TSH receptor; P16473; TSHR-expressing cells, TSH-stimulated cAMP HTRF, 2 h; stronger effect = lower value; activity change, negative = inhibition, % at 11.5 µM; 330,000 compounds, 0.2% hits; AID 504810;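 active = activity change below a set negative limit, meaning inhibition stronger than a set level, cut at about -70% in these data; inconclusive = activity change between two set negative limits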; note: % is set by controls: 0 for no effect and ±100 for the full control effect
Target sequence (P16473 whole entry, looked up): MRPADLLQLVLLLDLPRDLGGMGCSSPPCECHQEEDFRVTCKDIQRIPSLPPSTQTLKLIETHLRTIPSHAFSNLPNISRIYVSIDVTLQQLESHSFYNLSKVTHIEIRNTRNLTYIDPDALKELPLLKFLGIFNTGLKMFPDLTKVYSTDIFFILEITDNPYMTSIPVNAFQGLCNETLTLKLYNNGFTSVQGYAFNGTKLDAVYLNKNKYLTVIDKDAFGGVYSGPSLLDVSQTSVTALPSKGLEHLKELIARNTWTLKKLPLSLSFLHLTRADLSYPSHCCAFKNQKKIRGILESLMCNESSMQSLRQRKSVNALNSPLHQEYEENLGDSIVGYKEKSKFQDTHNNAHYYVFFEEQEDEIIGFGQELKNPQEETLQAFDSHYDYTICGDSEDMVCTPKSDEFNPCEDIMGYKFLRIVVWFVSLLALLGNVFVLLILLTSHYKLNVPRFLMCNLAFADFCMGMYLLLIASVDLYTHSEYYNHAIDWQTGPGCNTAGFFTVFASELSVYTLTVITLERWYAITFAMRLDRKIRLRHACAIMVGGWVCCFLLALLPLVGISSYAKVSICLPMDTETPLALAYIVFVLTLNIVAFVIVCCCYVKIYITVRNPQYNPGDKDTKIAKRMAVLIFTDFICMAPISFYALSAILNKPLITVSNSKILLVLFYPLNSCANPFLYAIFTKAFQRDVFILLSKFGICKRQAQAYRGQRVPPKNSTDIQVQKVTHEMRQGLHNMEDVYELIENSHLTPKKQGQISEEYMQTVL
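Cell-based HTRF cAMP assay; TSHR cells + compound, TSH EC80 (4nM final), 2 h, 37 deg C. Lysis with anti-cAMP cryptate and cAMP-d2, 30 min RT, read 665/620 nm.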
CCT modulator – cytosolic chaperonin activity modulation | purified chaperonin ATPase assay, HTRF ADP detection, 30 min | activity change, % (test concentration not listed), hits read low | 360,000 compounds, 0.3% hits; in the data active = activity change below about -30%; note: % is set by controls: 0 for no effect and ±100 for the full control effect
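ATPase activity: ADP formed was measured by HTRF Transcreener (665/615 nm ratio) after 30 min at 37 deg C with 10 uM ATP. Compounds screened at one 76 uM concentration against 40 or 20 nM TRiC in Tris pH 7.4/KCl/MgCl2/DTT buffer.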
gsp antag – antagonizes gsp, the McCune-Albright syndrome mutation; 340,000 compounds, 0.4% hits; AID 624288; gsp-mutant cells, cAMP HTRF, 30 min; Potency, µM (top dose mostly 76.9 µM), for inactives: at the highest dose activity change, negative = inhibition, usual class: inhibitors; calls by dose curve; cell line not stated here;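 note: intracellular cAMP measured with PDE inhibitor Ro 20-1724 present during compound exposure; potency is the fitted concentration of half-maximal effect; % is set by controls: 0 for no effect and ±100 for the full control effect; nearly all actives have a fitted effect of over 65% in size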
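Cells in G418 medium, seeded 16-24 h, 37C; buffer exchange to DPBS + 1 mM CaCl2, 0.5 mM MgCl2, 0.05% BSA; cpds in DMSO + […] (300 uM stock), 30 min 37C; HTRF cAMP detection.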
uPA surface inh – cell surface uPA generation inhibition; cell surface uPA generation assay, qHTS; 330,000 compounds, 0.31% hits; Potency, µM (top dose mostly 38.3 µM), without a hit: top-dose activity change, negative = inhibition, usual class: inhibitors; active = well fitted inhibition curve with a large enough effect; inconclusive = small, poorly fitted or top-dose-only effect; inactive = no such curve, though single readings can be large or run the other way; tested in mouse RAW 264.7 cells; note: potency is the fitted concentration of half-maximal effect; % is set by controls: 0 for no effect and ±100 for the full control effect; nearly all actives have a fitted effect of over 55% in size
gsp ag – gsp mutant agonism; AID 624287; 340,000 compounds, 0.13% hits; gsp mutant cells, cAMP HTRF, 30 min; Potency, µM (doses to about 76.9 µM), for the others: at the top dose activation (cAMP increase), actives largely listed as activators; active = well fitted activation curve with a large enough effect; inconclusive = small, poorly fitted or top-dose-only effect, or another doubt; inactive = no such curve, though single readings can be large or run the other way; cell line not stated here;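 note: phosphodiesterase inhibitor Ro 20-1724 added with compounds to block cAMP breakdown; potency is the fitted concentration of half-maximal effect; nearly all actives have a fitted effect of over 60% in size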
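Cells in DMEM/10% FBS with G418 were pretreated with compounds in DMSO plus […] (300 uM stock) for 30 min at 37C. cAMP was measured by HTRF (cAMP-d2 plus anti-cAMP antibody-K) after 30 min at room temperature.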
The depositor's hits bear a star; [ ] = remark or other dose.

Screening CCOC(=O)c1nn(-c2ccc(OCC)cc2)c(C)c1C(C)=O returned MmCpn inh 1%, TSHR antagonist 1, CCT modulator 0, gsp antag 0%, uPA surface inh 2% and gsp ag 0%[15.4 µM].
`Cc1ccc(C)c(NC(=O)c2cnn3ccccc23)c1` gave MmCpn inh 1%, TSHR antagonist -3, CCT modulator -1, gsp antag -7%, uPA surface inh 11µM* and gsp ag -23%.
COc1cc(/C=C(/C#N)c2ccc(F)cc2)ccc1OCc1ccc(C(=O)O)o1 was read as MmCpn inh -2%, TSHR antagonist -17, CCT modulator 1, gsp antag 40µM* and gsp ag 6%.
For CSC1=C(C#N)C(c2ccc3c(c2)OCO3)C2=C(CCCC2=O)N1 (centres undefined) the results were MmCpn inh -2%, TSHR antagonist -1, CCT modulator 1, gsp antag -16%, uPA surface inh -4% and gsp ag 2%.
`CCn1c(N2CCN(S(=O)(=O)c3ccc(Cl)cc3)CC2)nc2ccccc21` gave MmCpn inh 2%, TSHR antagonist -16, CCT modulator -5, gsp antag 32µM*, uPA surface inh -6% and gsp ag -8%[15.4 µM].
Cc1ccc(-c2cc(C(=O)N3CCN(c4ccc(O)cc4)CC3)c3ccccc3n2)cc1 was read as MmCpn inh -5%, CCT modulator 1, gsp antag -18%, uPA surface inh 10µM* and gsp ag -1%.
For CCOC(=O)c1cc(-c2ccccc2)nc2ccc(C)cc12 the results were MmCpn inh 6%, TSHR antagonist 19, CCT modulator 0, gsp antag -14%, uPA surface inh 0% and gsp ag -10%.
For Cc1ccc(-n2nc3cc(C)c(N)cc3n2)cc1 the results were MmCpn inh -4%, TSHR antagonist -6, CCT modulator -2, gsp antag 9%, uPA surface inh -11% and gsp ag inconclusive.
`COc1cc(C=CC(=O)N2CCN(CC(=O)N3CCCC3)CC2)cc(OC)c1OC` gave CCT modulator -1 and gsp ag inconclusive.
Screening CC(NC(=O)OC(C)(C)C)C(=O)NC(CCC(=O)OCc1ccccc1)C(N)=O (centres undefined) returned MmCpn inh 1%, TSHR antagonist -5, CCT modulator -60*, gsp antag 4%, uPA surface inh 3% and gsp ag -27%[15.4 µM].
CC(=O)NC1C(=O)N(CCN2CCOCC2)c2ccc(C)cc21 (centres undefined) was read as MmCpn inh -10%, TSHR antagonist 1, CCT modulator -1, gsp antag 6%, uPA surface inh -7% and gsp ag 25%.
O=C1C=CC[C@H](/C=C/C[C@@H](O)C[C@H](O)CCc2ccccc2)O1 was read as CCT modulator 0, gsp antag 2% and uPA surface inh 10µM*.
`CC(=O)NNC(=O)c1sc(=S)n2c1[nH]c(=O)c1sccc12` gave MmCpn inh -10%, TSHR antagonist 7, CCT modulator 3, gsp antag 0%, uPA surface inh 1% and gsp ag -10%[15.4 µM].
`COc1ccc(CC(=O)Nc2c(C(=O)N3CCN(c4ncccn4)CC3)oc3ccccc23)cc1` gave MmCpn inh -5%, TSHR antagonist 2, CCT modulator -68*, gsp antag -17%, uPA surface inh 1% and gsp ag 14%.

From PubChem BioAssay
